Data on eight compounds can be found in PubChem BioAssay (NCI).

Assay [1] in a line: NCI Yeast Anticancer Drug Screen. Data for the rad50 strain (AID 155).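 Note: 0% = growth of vehicle-only cultures of the same strain.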 Conditions: S. cerevisiae rad50 strain growth inhibition, hits give high values. In outline: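 Growth of the mutant yeast was measured after compound exposure and referenced to vehicle-treated cultures.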
Assay [2] in a line: NCI Yeast Anticancer Drug Screen. Data for the mec2-1 strain (AID 157). As to conditions: S. cerevisiae mec2-1 strain, hits give high values. An outline of the steps:
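Mutant yeast (mec2-1) grown with compound; growth inhibition relative to vehicle control reported.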

Assay [3] in a line: NCI Yeast Anticancer Drug Screen. Data for the sgs1 mgt1 strain (AID 161).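 Note: 0% = growth of cultures given vehicle only.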 As to conditions: S. cerevisiae sgs1 mgt1 strain, hits give high values. In outline: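 This yeast growth screen uses a strain with defined DNA-repair lesions; compound-treated growth is compared with vehicle-treated growth.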
The nature of assay [4]: NCI Yeast Anticancer Drug Screen. Data for the cln2 rad14 strain (AID 165).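 Note: 0% = growth equal to vehicle treated cultures.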 As to conditions: S. cerevisiae cln2 rad14 strain, hits give high values. In outline: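 Readout is yeast growth inhibition versus vehicle-treated controls, using a strain with cln2 and rad14 alterations exposed to compound.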
The nature of assay [5]: NCI Yeast Anticancer Drug Screen. Data for the bub3 strain (AID 167). As to conditions: S. cerevisiae bub3 mutant strain, hits give high values. An outline of the steps:
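Whole-cell yeast assay. The mutant strain was incubated with compounds, and growth inhibition was determined by comparison with vehicle-treated cells.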

Assay [6] is described as follows: NCI Yeast Anticancer Drug Screen. Data for the mlh1 rad18 strain (AID 175). Conditions: S. cerevisiae mlh1 rad18 strain growth inhibition, hits give high values. An outline of the steps:
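Genetically defined yeast (DNA repair-deficient) exposed to compounds; growth inhibition determined relative to vehicle.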

Where [7] appears, read: at 5.0 µM (retest, dose inferred, filed as 0.5).
The mark [8] stands for this setting: at 50.0 µM (retest, dose inferred, filed as 5.0).

“And” between values parts separate entries of the source, which are not always exact repeats. Identical values can stand only once. This is part of a sample that, as a whole, favours compounds with a hit. Of some 79,000 tested, about 15% had one in any assay. A number with no mark means an inactive call. The source made the active and inactive calls. Cut-off read from the data, not from the text of the source: active = growth inhibition above about 70%; inactive = the rest.

`COc1ccc(C2SC(N)=Nc3c2c(C)nn3C(=O)c2ccc(Cl)cc2)cc1OC` (centres undefined): the growth inhibition in assay [1] (setting [7]) was 6%; in assay [1] (setting [8]) it was 11%; in assay [1] (at 50.0 µM), -19.2%; in assay [2] (setting [7]), -10%; in assay [2] (setting [8]), -1%; in assay [2] (at 50.0 µM) it was 14.5%. The growth inhibition in assay [3] (setting [7]) was -7%; in assay [3] (setting [8]), 0%; in assay [3] (at 50.0 µM), 3.85%; in assay [4] (setting [7]), -21%; in assay [4] (setting [8]), 1%; in assay [4] (at 50.0 µM), 64.5%. Also, the growth inhibition in assay [5] (setting [7]) is -18%; in assay [5] (setting [8]), 15%; in assay [5] (at 50.0 µM) it was 16.1%; in assay [6] (setting [7]), -8%; in assay [6] (setting [8]), -15%; in assay [6] (at 50.0 µM) it was -26.6%.

With `O=C1OC(c2ccc(O)cc2)(c2ccc(O)cc2)c2cccc3cccc1c23`, the growth inhibition in assay [1] (setting [7]) was 25%; in assay [1] (setting [8]), 99% (active); in assay [1] (at 50.0 µM), 99% (active); in assay [2] (setting [7]), 11%; in assay [2] (setting [8]) it was 99% (active); in assay [2] (at 50.0 µM) it was 99.2% (active). Besides, the growth inhibition in assay [3] (setting [7]) was 17%; in assay [3] (setting [8]) it was 99% (active); in assay [3] (at 50.0 µM) it was 99% (active); in assay [4] (setting [7]) it was 14%; in assay [4] (setting [8]), 99% (active); in assay [4] (at 50.0 µM), 98.9% (active). Besides, the growth inhibition in assay [5] (setting [7]) was 11%; in assay [5] (setting [8]), 99% (active); in assay [5] (at 50.0 µM), 99% (active); in assay [6] (setting [7]), 23%; in assay [6] (setting [8]), 99% (active); in assay [6] (at 50.0 µM), 98.3% (active).

`C[N+]1(Cc2ccc(Cl)c(Cl)c2)CCCC1C1CCCN(Cc2ccc(Cl)c(Cl)c2)C1` (centres undefined): the growth inhibition is -4% in assay [1] (setting [7]); 51% in assay [1] (setting [8]); 6.55% and -11.7% in assay [1] (at 50.0 µM); -2% in assay [2] (setting [7]); 59% in assay [2] (setting [8]); -3.95% and 3.6% in assay [2] (at 50.0 µM). The growth inhibition in assay [3] (setting [7]) was 3%; in assay [3] (setting [8]), 80% (active); in assay [3] (at 50.0 µM), 5.3% and 14%; in assay [4] (setting [7]), -11%; in assay [4] (setting [8]), 27%; in assay [4] (at 50.0 µM) it was -15.3% and 42.5%. Further, the growth inhibition in assay [5] (setting [7]) is -1%; in assay [5] (setting [8]) it was 61%; in assay [5] (at 50.0 µM), 22.2% and 15.3%; in assay [6] (setting [7]), -2%; in assay [6] (setting [8]), 76% (active); in assay [6] (at 50.0 µM), 29.1% and 48.3%.

`CCCCCCCCOC(=O)c1cc(O)c(O)c(O)c1`: the growth inhibition is 49% in assay [1] (setting [7]); 64% in assay [1] (setting [8]); 89.2% (active) in assay [1] (at 50.0 µM); 46% in assay [2] (setting [7]); 68% in assay [2] (setting [8]); 91.7% (active) in assay [2] (at 50.0 µM). Moreover, the growth inhibition in assay [3] (setting [7]) is 59%; in assay [3] (setting [8]), 98% (active); in assay [3] (at 50.0 µM), 93% (active); in assay [4] (setting [7]), 48%; in assay [4] (setting [8]), 98% (active); in assay [4] (at 50.0 µM) it was 90% (active). Moreover, the growth inhibition in assay [5] (setting [7]) was 70% (active); in assay [5] (setting [8]) it was 97% (active); in assay [5] (at 50.0 µM), 89.8% (active); in assay [6] (setting [7]), 44%; in assay [6] (setting [8]), 59%; in assay [6] (at 50.0 µM), 89.2% (active).

As for `CC(NC(=O)/C(C#N)=C/c1ccc2[nH]ccc2c1)c1ccccc1` (centres undefined), the growth inhibition in assay [1] (setting [7]) is 0%; in assay [1] (setting [8]), 94% (active); in assay [1] (at 50.0 µM), 86.2% (active); in assay [2] (setting [7]) it was 1%; in assay [2] (setting [8]), 95% (active); in assay [2] (at 50.0 µM), 90% (active). The growth inhibition in assay [3] (setting [7]) was 16%; in assay [3] (setting [8]), 93% (active); in assay [3] (at 50.0 µM) it was 88.8% (active); in assay [4] (setting [7]), 7%; in assay [4] (setting [8]), 91% (active); in assay [4] (at 50.0 µM), 86.5% (active). Besides, the growth inhibition in assay [5] (setting [7]) was 3%; in assay [5] (setting [8]), 94% (active); in assay [5] (at 50.0 µM), 86.2% (active); in assay [6] (setting [7]), -5%; in assay [6] (setting [8]) it was 96% (active); in assay [6] (at 50.0 µM), 86.3% (active).

For the compound `O=C(NCCCCCCNC(=O)n1cc(F)c(=O)[nH]c1=O)NCCCOCCOCCOCCOCCOCCOCCOCCOCCOCCOCCOCCOCCOCCOCCOCCOCCOCCOCCOCCOCCOCCCNC(=O)C(O)C(O)C(OC1OC(CO)C(O)C(O)C1O)C(O)CO` (centres undefined), the growth inhibition is 11% in assay [1] (setting [7]); 95% (active) in assay [1] (setting [8]); 74.3% (active) in assay [1] (at 50.0 µM); 7% in assay [2] (setting [7]); 78% (active) in assay [2] (setting [8]); 89% (active) in assay [2] (at 50.0 µM). In addition, the growth inhibition in assay [3] (setting [7]) is 30%; in assay [3] (setting [8]), 81% (active); in assay [3] (at 50.0 µM), 81.5% (active); in assay [4] (setting [7]), 16%; in assay [4] (setting [8]), -5%; in assay [4] (at 50.0 µM) it was 27.1%. Further, the growth inhibition was 1% in assay [5] (setting [7]); 4% in assay [5] (setting [8]); 48.4% in assay [5] (at 50.0 µM); 19% in assay [6] (setting [7]); 97% (active) in assay [6] (setting [8]); -10.2% in assay [6] (at 50.0 µM).

Take `C=C(C)C(=O)Oc1ccc(NC(=O)c2ccccc2)ccc1=O`: the growth inhibition was 5% and -1% in assay [1] (setting [7]); 96% (active) and 95% (active) in assay [1] (setting [8]); 92.5% (active) and 96.7% (active) in assay [1] (at 50.0 µM); 2% and 26% in assay [2] (setting [7]); 96% (active) in assay [2] (setting [8]); 75.2% (active) and 83.6% (active) in assay [2] (at 50.0 µM). Moreover, the growth inhibition is 7% and 19% in assay [3] (setting [7]); 95% (active) and 98% (active) in assay [3] (setting [8]); 96% (active) and 94.3% (active) in assay [3] (at 50.0 µM); -1% and 1% in assay [4] (setting [7]); 92% (active) in assay [4] (setting [8]); 89.5% (active) and 83.8% (active) in assay [4] (at 50.0 µM). Also, the growth inhibition was 5% and 0% in assay [5] (setting [7]); 94% (active) and 93% (active) in assay [5] (setting [8]); 89.5% (active) and 93% (active) in assay [5] (at 50.0 µM); 13% and 6% in assay [6] (setting [7]); 98% (active) in assay [6] (setting [8]); 96.8% (active) and 96.6% (active) in assay [6] (at 50.0 µM).

Turning to `C=CC(=O)OCCOc1ccc(Cl)cc1Cl`, the growth inhibition in assay [1] (setting [7]) was 1%; in assay [1] (setting [8]) it was 98% (active); in assay [1] (at 50.0 µM), 57.2%; in assay [2] (setting [7]), 2%; in assay [2] (setting [8]), 99% (active); in assay [2] (at 50.0 µM), 30.4%. The growth inhibition in assay [3] (setting [7]) was 6%; in assay [3] (setting [8]), 98% (active); in assay [3] (at 50.0 µM), 73.2% (active); in assay [4] (setting [7]), -1%; in assay [4] (setting [8]) it was 94% (active); in assay [4] (at 50.0 µM) it was -28.1%. In addition, the growth inhibition in assay [5] (setting [7]) was 12%; in assay [5] (setting [8]), 97% (active); in assay [5] (at 50.0 µM), 24.2%; in assay [6] (setting [7]), 24%; in assay [6] (setting [8]), 98% (active); in assay [6] (at 50.0 µM) it was 83.9% (active).
